This note sets out measurements from PubChem BioAssay AID686978 (National Center for Advancing Translational Sciences (NCATS), 2013).

The campaign covered roughly 420,000 compounds. About 64,000 (15%) were called active. Inconclusive results (about 27%) are left out. A selection follows. Values without a mark were called inactive. Calls come from the whole dose curve; as a rule, active = well fitted inhibition curve with a large enough effect; inconclusive = small, poorly fitted or top-dose-only effect; inactive = flat fitted curve, though single readings scatter. Square brackets hold non-standard residues; d marks the D form. Peptide text beside a SMILES is read from it. * marks the point of attachment. ξ: configuration not given here. Cbz = O=C(OCc1ccccc1)*; ξL = CC(C)CC(N)C(=O)O; ξP = O=C(O)C1CCCN1
% is set by controls: 0 for no effect and ±100 for the full control effect; potency is the fitted concentration of half-maximal effect.

The nature of this assay: qHTS for Inhibitors of human tyrosyl-DNA phosphodiesterase 1 (TDP1): qHTS in cells in absence of CPT. Note: nearly all actives have a fitted effect of over 55% in size. The settings on record: DT40 Tdp1-/- hTDP1 cells, no CPT, ATP luminescence, 48 h; activity change, negative = growth inhibition: at 46.2 µM (top of the series). Put shortly:
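Camptothecin absent (DMSO only). Human TDP1-complemented DT40 knockout cells, 400 cells/well, 37 °C for minimum 48 hr; ATP measured via CellTiter-Glo, 30 min dark incubation, luminescence.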
Background: In qHTS, concentration-response curves come from the screen itself.
On to `CCOC(=O)C1(Cc2ccccc2C)CCCN(S(C)(=O)=O)C1` (stereo not given), for which the “activity change, negative = growth inhibition” value was 10.4%. The same measure, in the same setting: as for `COc1ccc(NC(C)=O)cc1NC(=O)CN1CCN(c2ccc(F)cc2)CC1`, the figure is -26.4%. With `O=C(CCNS(=O)(=O)c1ccccc1C(F)(F)F)Nc1ccncc1`, the “activity change, negative = growth inhibition” value was 4.83%. Turning to `O=C(NCCCNCc1ccccc1)c1ccc(/C=N/O)nc1`, the “activity change, negative = growth inhibition” value is 3.22%. As for `O=C(Cc1ccc(Cl)cc1)Nc1ccc2nn(-c3ccc(Cl)cc3)nc2c1`, the “activity change, negative = growth inhibition” value was -8%. On to `CCC12CN3CC(CC)(CN(C1)C31C(=O)N(C)c3ccc(C)cc31)C2=O` (stereo not given), for which the “activity change, negative = growth inhibition” value is -22.5%.

On to `CC(Oc1ccccc1F)C(=O)NN` (stereo not given), for which the “activity change, negative = growth inhibition” value is -2.53%. In the case of `CS(=O)(=O)N1CCc2nc(-c3ccccc3)sc2C1`, the “activity change, negative = growth inhibition” value is 2.11%. On the same count and under the same terms, for `CCOc1ccc(OCC)c(NC(=O)C(NS(=O)(=O)c2ccc3c(c2)oc(=O)n3C)C(C)C)c1` (stereo not given) the value was -14.7%; for `CCN1CCN(C2CCCCC2NS(=O)(=O)c2ccc(Cl)cc2)CC1` (stereo not given), 4.44%. `CCNC(=O)COC(=O)CCNC(=O)c1cccc(C)c1`: the “activity change, negative = growth inhibition” value is -4.54%. Regarding `Cc1cc(C)n(-c2nc(O)cc(=O)[nH]2)n1`, the “activity change, negative = growth inhibition” value was 8.33%.

For `C/C(=N/NC(=S)Nc1ccccc1)c1ccc2c(c1)OCO2`, the Potency is 0.517 µM (active). Regarding `Cn1cc([N+](=O)[O-])c(C(=O)Nc2cnn(Cc3ccc(F)cc3)c2)n1`, the “activity change, negative = growth inhibition” value is -11.5%. In the case of `CCOC(=O)c1sc2nc(C)[nH]c(=O)c2c1C`, the “activity change, negative = growth inhibition” value is -15.4%. For `COc1cccc2cc(S(=O)(=O)c3ccc(C)cc3)/c(=N/NS(=O)(=O)c3ccc(C)cc3)oc12`, the “activity change, negative = growth inhibition” value is -3.29%.

`CCc1ccc(CCC(=O)Nc2ccc(S(N)(=O)=O)cc2)o1`: the “activity change, negative = growth inhibition” value is -3.63%. On to `CC(C)CC(NC(=O)C1CCCN1C(=O)[C@@H](C)NC(=O)OCc1ccccc1)C(=O)NCC(N)=O` (stereo not given in full) (Cbz-[dA][ξP][ξL]G-NH2), for which the “activity change, negative = growth inhibition” value was 6.22%.

Turning to `O=C(CSc1ccc(-c2ccccn2)nn1)Nc1ccccc1`, the Potency was 18.4 µM (active).

For `CCCOc1cccc(C(=O)Nc2cccc(NC(=O)c3ccc(C(C)(C)C)cc3)c2)c1`, the Potency was 29.1 µM (active). On to `CC(C)(CCl)C(=O)Nc1ccc(Sc2ccc(F)cc2)cc1`, for which the Potency was 7.31 µM (active).

As for `COC(=O)Cn1c(=NC(=O)c2cc(OC)c(OC)c(OC)c2)sc2cc(OC)ccc21`, the “activity change, negative = growth inhibition” value was -24.5%. Still for that read-out and setting: as for `CC1CCc2sc(C(=O)N/N=C/C3CCCCC3)cc2C1` (stereo not given), the figure is -4.82%; as for `O=C(COC(=O)CCc1nc2ccccc2c(=O)[nH]1)Nc1ccc(N2CCOCC2)cc1`, -20.7%. Same read-out and setting: as for `CSc1nnnn1-c1c(C)cc(C)cc1C`, the figure is 7.83%. On to `O=C1CC(c2ccc(F)cc2F)c2cc3c(cc2N1)OCO3` (stereo not given), for which the “activity change, negative = growth inhibition” value was -22.4%. On to `Cc1cc(C)n(CC(O)CN(c2ccccc2)S(=O)(=O)c2ccc3ccccc3c2)n1` (stereo not given), for which the Potency is 23.1 µM (active). On the same count and under the same terms, as for `Cc1cccc(C(=O)NC(=S)N2CCN(c3ccc([N+](=O)[O-])cc3)CC2)c1`, the figure is 16.4 µM (active). Turning to `Cc1ccc(SC(CC(=O)c2ccc(C(C)(C)C)cc2)C(=O)O)cc1` (stereo not given), the Potency is 2.91 µM (active). For the compound `CCC1CCc2c(sc(NC(C)=O)c2C#N)C1` (stereo not given), the “activity change, negative = growth inhibition” value was -4.74%. On the same count and under the same terms, for `CCN1C(=O)CS/C1=N\c1nccs1` the value was -2.04%. For the compound `CCOC(=O)N1CCN(C(=O)CSc2nnc(-c3c[nH]c4ccccc34)n2CCOC)CC1`, the Potency was 20.6 µM (active). Regarding `N#C/C(=C\c1ccccc1)c1n[nH]c(Cn2cncn2)n1`, the “activity change, negative = growth inhibition” value is -7.47%. For `O=C(Nc1nnc(C2CC2)s1)c1ccccn1`, the Potency was 16.4 µM (active). For `Cc1cc(C)nc(Nc2cc([N+](=O)[O-])ccc2C)n1`, the “activity change, negative = growth inhibition” value was -12.5%. For `CCOc1ccc(C(=O)Nc2ccc3nc4c(c(Nc5ccccc5OC)c3c2)CCCC4)cc1`, the Potency is 4.61 µM (active). Consider `CN(C)c1ccc(N/C=C/C(=O)C(F)(F)F)cc1`, for which the “activity change, negative = growth inhibition” value is -24.1%.

In the case of `COc1ccc(OC)c2c(N)c(C#N)c(C(F)(F)C(F)(F)F)nc12`, the “activity change, negative = growth inhibition” value was 3.02%. Turning to `Cc1cnc(CNc2ncncc2-c2ccccc2Cl)cn1`, the Potency result is “inactive”.

For the compound `COc1ccc(N(CC(=O)NCCc2ccc(Cl)cc2)S(=O)(=O)c2c(C)nn(C)c2C)cc1`, the Potency is 20.6 µM (active).

Turning to `COCC(=O)Nc1c(C(=O)N2CCCC2)oc2ccccc12`, the “activity change, negative = growth inhibition” value is -12%.

For `Cc1ccc(-c2nn(-c3ccc(F)cc3)cc2C(=O)NCC(c2cccs2)N2CCOCC2)cc1` (stereo not given), the Potency is 14.6 µM (active).

On to `CCOC(=O)N1CCC(NC(=O)COc2cc(=O)n(C)c3ccccc23)CC1`, for which the Potency entry was “inactive”. Regarding `CC(=O)OC(C(=O)NC1CCCCC1)c1ccccc1` (stereo not given), the “activity change, negative = growth inhibition” value was -1.29%. Still for that read-out and setting: for `Cc1ccc(C)c(NC(=O)CCC(=O)N/N=C2/CC(=O)CC(C)(C)C2)c1` the value was -11.3%. Regarding `Cc1ccc2nc(COc3ccccc3NC(=O)Nc3ccc(F)c(Cl)c3)cc(=O)n2c1`, the Potency was 14.6 µM (active). `O=C1c2ccccc2-c2ccccc2NC1O` (stereo not given): the “activity change, negative = growth inhibition” value is 11%. With `COC(=O)C1NN=C(C(=O)c2ccc(Br)cc2)C1c1cccc(Br)c1` (stereo not given), the “activity change, negative = growth inhibition” value is -18.6%.

In the case of `N#Cc1c(NCCO)ccc([N+](=O)[O-])c1NCCO`, the “activity change, negative = growth inhibition” value is 0.687%. Take `c1n[nH]c(NCc2ccc3c(c2)OCO3)n1`: the “activity change, negative = growth inhibition” value is -9.16%. In the case of `O=C(O)Cc1sc(-c2ccc(C(=O)O)cc2)nc1-c1ccccc1`, the “activity change, negative = growth inhibition” value is 1.9%. The same measure, in the same setting: as for `N/C(=N\OC(=O)c1ccc2c(c1)OCO2)c1ccc(Br)cc1`, the figure is -6.73%; as for `CC1CCc2c(c3ccccc3[nH]c2=O)O1` (stereo not given), 1.73%. For the compound `COc1ccccc1C(=O)NCCC(=O)NCC(c1ccco1)N1CCCCC1` (stereo not given), the “activity change, negative = growth inhibition” value is -8.25%. On to `COc1cc(C2C(C(=O)OCCC#N)=C(C)NC3=C2S(=O)(=O)c2ccccc23)cc(OC)c1OC` (stereo not given), for which the “activity change, negative = growth inhibition” value was 18.7%.
